# Assay outcomes deposited in PubChem by National Center for Advancing Translational Sciences (NCATS).
# D1 PAM – potentiators of human D1 dopamine receptor; HEK293 TREx D1 cells, calcium flux, dopamine EC20 potentiation; P21728; potentiation, % at 10 µM; 0.036% of 360,000 active; in the data active = potentiation above about 30%
# TRHR PAM – allosteric enhancers of human TRH receptor; P34981; TRHR cells, fluo-8 calcium fluorescence, EC20 TRH enhancement; enhancement, % at 2 µM; 0.66% of 360,000 active; in the data active = enhancement above about 30%
# Target sequence (P34981 whole entry, looked up): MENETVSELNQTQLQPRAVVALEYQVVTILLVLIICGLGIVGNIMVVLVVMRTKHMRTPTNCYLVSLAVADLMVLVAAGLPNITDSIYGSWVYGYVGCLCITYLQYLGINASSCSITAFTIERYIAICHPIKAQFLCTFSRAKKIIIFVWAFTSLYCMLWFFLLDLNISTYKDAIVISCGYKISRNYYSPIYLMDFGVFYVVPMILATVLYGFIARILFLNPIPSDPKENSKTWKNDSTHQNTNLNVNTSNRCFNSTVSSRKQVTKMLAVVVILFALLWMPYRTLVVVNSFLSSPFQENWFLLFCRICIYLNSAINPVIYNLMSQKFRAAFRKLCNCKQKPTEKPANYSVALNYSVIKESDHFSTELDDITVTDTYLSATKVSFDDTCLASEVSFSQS
#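 Enhancer read-out: after compound pinning and an initial kinetic agonist-mode read, an EC20 of TRH (10 nM final) was injected and fluo-8 calcium signal (Ex 480/Em 530) followed at 1 s/cycle for 100 cycles in TRHR-expressing cells.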
# TRHR ag – activates the human TRH receptor; TRHR cells, calcium flux fluo-8, FDSS agonist mode; 0.18% of 360,000 active; activation, % at 2 µM
#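 TRHR-expressing cells, plated overnight in medium with 10% serum, were loaded with fluo-8 calcium dye at room temperature. After a 10 s baseline, library compound was pin-added and calcium release was recorded kinetically (ex 480/em 530) as agonist response.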
# LDHA inh – inhibitors of human lactate dehydrogenase A; purified LDHA, NADH/diaphorase-resazurin fluorescence; hits give low values; activity change, % (values are at about 110 or 230 µM); 0.15% of 480,000 active; AID 1347041; in the data active = activity change below about -30%
#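 LDH5 2 nM; NADH 0.06 mM, pyruvate 0.2 mM; 200 mM Tris pH 7.4, EDTA, Tween-20; 5 min RT. Detection: diaphorase 0.133 mg/mL + resazurin 37 µM, fluorescence ex540/em590 at 0 and 20 min; normalized to enzyme-free and DMSO wells.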
# D1 agonist – human D1 receptor agonism. HEK293 T-REx D1 cells, calcium flux, agonist mode. activation, % at 2 µM. 1% of 360,000 active
#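 Inducible HEK293 T-REx D1 cells, force-coupled to calcium signalling, were plated at 4000 cells/well with tetracycline and held overnight at 30 C. After no-wash calcium dye loading, compound-evoked calcium rise over 180 s flagged agonists.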
# D1 antagonist – antagonists of human D1 dopamine receptor; HEK293 TREx D1 cells, calcium flux, dopamine EC80; hits give low values; activity change, negative = inhibition, % at 10 µM; 3.2% of 360,000 active; in the data active = activity change below about -30%
#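 Allosteric or orthosteric antagonism assessed as attenuation of the calcium response to EC80 dopamine, added 180 s after compound, in induced HEK293 Trex D1 cells loaded with no-wash calcium dye.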
# Numbers stand for hits; – = inactive; · = no result given; ! = repeats disagree. An excerpt weighted towards active compounds, which were near 3.6% of everything screened. Cut-off read from the data, not from the text of the source, unless noted: active = activation above about 30%; inactive = the rest.
SMILES,D1 PAM,TRHR PAM,TRHR ag,LDHA inh,D1 agonist,D1 antagonist
COc1ccc(CNc2nc(-c3cccnc3)nn2S(C)(=O)=O)cc1,–,–,–,–,–,-31
CC(C)NC(=O)C1CCCN(S(=O)(=O)c2cccs2)C1 (stereo unspecified),–,–,–,–,–,–
Cc1cccc(NC(=O)CCCc2ccccc2)c1,–,–,–,–,–,-58.3
O=C(NCCCN1CCOCC1)c1ccc(-n2nc(C(F)(F)F)cc2-c2cccs2)cc1,–,–,–,–,61.7,–
CNC(=O)NC(=O)CN(C)C(C)c1cccs1 (stereo unspecified),·,·,·,–,·,·
CCOC(=O)c1c(-c2ccccc2)csc1NC(=O)C(C)NCCCN1CCOCC1 (stereo unspecified),–,–,–,-34,–,–
CN(Cc1nc(-c2ccccc2)no1)C1CCOCC1,–,–,–,–,–,–
O=C(COc1ccccc1)Nc1ccc([N+](=O)[O-])cc1,–,–,–,–,–,-81.6
Cc1cc(C)n(-c2ccc(C(=O)Nc3cccc([N+](=O)[O-])c3)cc2)n1,–,–,–,–,–,-36
Cc1ccc(C)c(/C(O)=C2\C(=O)C(=O)N(c3nnc(C)s3)C2c2ccc(C(C)C)cc2)c1 (stereo unspecified),·,·,·,–,·,·
Cc1ccc(S(=O)(=O)N2CCC(=O)N2)cc1,–,–,–,–,–,-68
CCN(C(=O)CN1c2ccccc2CC1C)c1c(N)n(Cc2ccccc2)c(=O)[nH]c1=O (stereo unspecified),46,–,–,–,–,–
Cc1sc2ncnc(N3CCC(C(=O)NNC(=O)COc4ccccc4Cl)CC3)c2c1C,–,–,–,–,–,–
COc1ccc(NC(=O)Nc2nc(C)cc(C)n2)c(OC)c1,–,–,–,–,–,-34
Cc1ccc(Cn2nc(C)c(NC(=O)C3(C)CC3(Br)Br)c2C)cc1 (stereo unspecified),–,–,–,–,–,-38
Cc1cc(C)cc(OCC(=O)OCCN2C(=O)c3ccccc3C2=O)c1,–,39,–,–,–,–
Cc1oc(-c2nc(C#N)c(N(C)Cc3ccccc3)o2)cc1S(=O)(=O)N1CCOCC1,·,·,·,–,·,·
CCOc1ccc(NS(=O)(=O)c2ccc(C(=O)NCC3(N(C)C)CCCCC3)cc2)cc1,–,–,–,–,–,–
CCC(=O)NC(=S)Nc1ccc(NC(=O)COc2ccc([N+](=O)[O-])cc2)cc1,–,–,–,–,–,–
Cc1ccc(OCC(=O)NCCNC(=O)c2cnccn2)cc1C,–,–,–,–,39,–
Nc1c(C(=O)Nc2ccccc2Br)sc2nc(-c3cccs3)ccc12,–,–,–,–,–,–
CCc1cc2c(=O)c(-c3nc(C)cs3)coc2cc1OC(C)C(=O)NCCO (stereo unspecified),–,–,–,–,–,-33
FC(F)(F)c1cccc(NC(=S)NCc2ccc(Cl)cc2)c1,–,–,–,–,–,-51
CCCCOc1ccc(Cn2c(=O)oc3ccccc32)cc1,–,–,–,–,–,-39!
O=C(NC1CCN(Cc2cccc([N+](=O)[O-])c2)CC1)c1ccccc1,–,–,–,–,–,-57
SMILES,D1 PAM,TRHR PAM,TRHR ag,LDHA inh,D1 agonist,D1 antagonist
CCSC1=NCCN1C(=O)Cc1ccc(-c2ccccc2)cc1,–,–,–,–,–,-44
O=C(O)c1cc2cc(F)ccc2[nH]1,–,–,–,–,44!,–
CSCCC(NC(=O)c1ccc(Cl)cc1)C(=O)OCC(=O)Nc1ccc(C#N)cc1 (stereo unspecified),–,–,–,–,–,-39.9
Cn1c(CN2CCN(C(=O)c3ccccc3)CC2)nc2cc([N+](=O)[O-])ccc21,–,–,–,–,–,–
COc1cccc(-c2nn(-c3ccccc3)cc2C(=O)O)c1,–,–,–,–,–,–
CCn1c(=O)c(-[n+]2ccccc2)c(O)c2ccccc21,–,–,–,–,–,-35
Cc1ccc2oc(=O)n(Cc3ccc(OC(C)C)cc3)c2c1,–,–,–,–,–,–
COc1ccc(-c2nc3cc(NC(=O)c4ccccc4OC)ccc3o2)cc1,·,·,·,–,·,·
COc1ccc(N/C=C/c2nc(SC)nnc2C)cc1,–,–,–,–,–,–
Cc1ccc2c(COC(=O)CNC(=O)c3ccccc3)cc(=O)oc2c1,–,–,–,–,–,-50.2
C=C(C)CN1CCN(c2nc3c(c(=O)[nH]c(=O)n3C)n2Cc2ccc(Br)cc2)CC1,·,·,·,–,·,·
COc1ccc(OC)c(CN2CCC(C)CC2)c1,·,·,·,–,·,·
CCCSc1nc2c(c(=O)[nH]c(=O)n2C)n1Cc1cccc(Br)c1,·,·,·,–,·,·
Cc1ccccc1NC(=O)C(=O)NCCCN1CCCC1=O,–,–,–,–,–,–
O=C(NC1CCN(Cc2ccccc2)CC1)c1ccccc1OCc1ccccc1,–,–,–,–,–,–
Cc1ccc(NC(=O)N(Cc2nc3ccccc3c(=O)[nH]2)Cc2cccs2)cc1,–,–,–,–,–,-45.9
Cc1ccccc1CC(=O)NCCN1CCCCC1,–,–,–,–,–,–
Cc1c(CC(=O)O)c(=O)oc2cc3occ(-c4ccc(F)cc4)c3cc12,–,–,–,-42.1,–,–
CC(=O)Nc1ccc(NC(=O)CCS(=O)(=O)c2ccc3c(c2)oc(=O)n3C)cc1,–,–,–,–,–,–
Cc1cc2ccccc2c(=O)n1CC(=O)Nc1ccc2c(c1)OCCO2,–,31,–,–,–,–
CC(C)(C)C(=O)Nc1sc2c(c1C#N)CCN(Cc1ccccc1)C2,–,–,–,–,33,–
CC(C)c1ccc(S(=O)(=O)Nc2ccc3c(c2)CCN3S(C)(=O)=O)cc1,·,·,·,–,·,·
COc1cc(CSc2c(CC(C)C)cnc3c2c(=O)n(C)c(=O)n3C)cc(OC)c1,·,·,·,–,·,·
Cc1oc(-c2ccccc2)nc1C(=O)Nc1ccc(S(=O)(=O)N2CCCC2)cc1,·,·,·,–,·,·
CSc1ncc(CN2CCCCC2C(=O)Nc2ccc(Oc3ccccc3)nc2)cn1 (stereo unspecified),–,–,–,–,–,-31
SMILES,D1 PAM,TRHR PAM,TRHR ag,LDHA inh,D1 agonist,D1 antagonist
Cc1ccc(NC(=S)NC2CCSc3ccccc32)cc1 (stereo unspecified),–,–,–,–,–,-38.4
Cc1cc(OCC(=O)NNC(=O)c2ccncc2)cc(C)c1Cl,–,–,–,–,–,–
CCc1nonc1NC(=O)c1oc2ccc(C)cc2c1C,–,–,–,–,–,–
O=C(CCCCn1c(=O)c2ccccc2n(CC(=O)Nc2cccc(F)c2)c1=O)NCc1ccccc1Cl,–,–,–,–,33.5,–
COc1ccc(-c2csc(N3N=C(C)CC3c3cccc(OC)c3OC)n2)cc1 (stereo unspecified),·,·,·,–,·,·
CCc1noc(CN2CCN(c3oc(C4CC4)nc3C#N)CC2)n1,·,·,·,–,·,·
